Inconclusive results are not listed. Activity calls are given as the source filed them. Calls follow the shape of the dose curve; as a rule, active = well fitted curve in the direction sought with a large enough effect; inconclusive = small, poorly fitted or top-dose-only effect, or another doubt; inactive = no such curve, though single readings can be large; an effect the other way counts as inactive or inconclusive.
Columns and labels:
[1] = qHTS of pediatric cancer cell lines to identify multiple opportunities for drug repurposing: Primary screen for TC32 cells (AID 1347089); also: nearly all actives have a fitted effect of over 60% in size
Summary of the method: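 Measured quantity: luminescence from CellTiter-Glo, reflecting metabolically active TC32 cells following 48 h of compound. Curves came straight from multi-point titrations, with 8 or 11 points in primary and 11 in confirmatory screening.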

[2] = qHTS of pediatric cancer cell lines to identify multiple opportunities for drug repurposing: Primary screen for DAOY cells (AID 1347090); also: nearly all actives have a fitted effect of over 55% in size
Summary of the method: (§1)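 Viability measured as metabolically active cells via CellTiter-Glo luminescence following 48 hours of compound exposure, 11-point dilutions in confirmatory testing. 500-1,000 cells/well plated 5 hours before dosing; controls were DMSO and 2.3 µM bortezomib.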

[3] = qHTS of pediatric cancer cell lines to identify multiple opportunities for drug repurposing: Primary screen for SJ-GBM2 cells (AID 1347091)
Summary of the method: as §1

[4] = qHTS of pediatric cancer cell lines to identify multiple opportunities for drug repurposing: Primary screen for A673 cells (AID 1347092); also: nearly all actives have a fitted effect of over 45% in size
Summary of the method: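 Cells are plated, rested 5 h, dosed by pintool, incubated 48 h, then lysed with CellTiter-Glo and read by luminescence. DMSO is the neutral control; bortezomib at 2.3 uM final is the positive control.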

[5] = qHTS of pediatric cancer cell lines to identify multiple opportunities for drug repurposing: Primary screen for SK-N-MC cells (AID 1347093)
Summary of the method: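 Metabolically active cells were quantified by ATP-dependent luminescence (CellTiter-Glo, 15 min at room temperature) following 48 h treatment. Cells had been plated at 500-1,000 per well and settled for 5 h beforehand.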

[6] = qHTS of pediatric cancer cell lines to identify multiple opportunities for drug repurposing: Primary screen for BT-37 cells (AID 1347094)
Summary of the method: (§2)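 Readout: CellTiter-Glo luminescence, 48 h treatment. Controls DMSO (neutral) and bortezomib 2.3 µM final (positive). Potency and efficacy taken from primary-screen concentration-response curves.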

[7] = qHTS of pediatric cancer cell lines to identify multiple opportunities for drug repurposing: Primary screen for NB-EBc1 cells (AID 1347095)
Summary of the method: as §2

[8] = qHTS of pediatric cancer cell lines to identify multiple opportunities for drug repurposing: Primary screen for U-2 OS cells (AID 1347096); also: nearly all actives have a fitted effect of over 50% in size
Summary of the method: (§3)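 Viability after 48 h compound treatment at 37C, 500-1,000 cells/well, read as ATP luminescence with CellTiter-Glo. Primary screens used 11-point (MIPE, 0.78 nM-46 µM) or 8-point (NPC, 0.59 nM-46 µM) final concentrations; follow-up screens used 11-point dilutions.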

[9] = qHTS of pediatric cancer cell lines to identify multiple opportunities for drug repurposing: Primary screen for Saos-2 cells (AID 1347097); also: nearly all actives have a fitted effect of over 40% in size
Summary of the method: as §2

[10] = qHTS of pediatric cancer cell lines to identify multiple opportunities for drug repurposing: Primary screen for SK-N-SH cells (AID 1347098); also: nearly all actives have a fitted effect of over 65% in size
Summary of the method: (§4)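 Cells (500-1,000/well) rested 5 h, then received compounds for 48 h; metabolically active cells were measured by CellTiter-Glo luminescence. Final concentrations spanned up to 46 µM (MIPE, 11-point) or 0.59 nM-46 µM (NPC, 8-point) in primary screens, 11-point in follow-ups.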

[11] = qHTS of pediatric cancer cell lines to identify multiple opportunities for drug repurposing: Primary screen for NB1643 cells (AID 1347099); also: nearly all actives have a fitted effect of over 50% in size
Summary of the method: as §2

[12] = qHTS of pediatric cancer cell lines to identify multiple opportunities for drug repurposing: Primary screen for LAN-5 cells (AID 1347100)
Summary of the method: as §3

[13] = qHTS of pediatric cancer cell lines to identify multiple opportunities for drug repurposing: Primary screen for BT-12 cells (AID 1347101); also: nearly all actives have a fitted effect of over 25% in size
Summary of the method: as §4

[14] = qHTS of pediatric cancer cell lines to identify multiple opportunities for drug repurposing: Primary screen for Rh18 cells (AID 1347102); also: nearly all actives have a fitted effect of over 65% in size
Summary of the method: as §3

[15] = qHTS of pediatric cancer cell lines to identify multiple opportunities for drug repurposing: Primary screen for OHS-50 cells (AID 1347103); also: nearly all actives have a fitted effect of over 40% in size
Summary of the method: as §4

[16] = qHTS of pediatric cancer cell lines to identify multiple opportunities for drug repurposing: Primary screen for RD cells (AID 1347104); also: nearly all actives have a fitted effect of over 55% in size
Summary of the method: as §2

[17] = qHTS of pediatric cancer cell lines to identify multiple opportunities for drug repurposing: Primary screen for MG 63 (6-TG R) cells (AID 1347105); also: nearly all actives have a fitted effect of over 50% in size
Summary of the method: as §2

[18] = qHTS of pediatric cancer cell lines to identify multiple opportunities for drug repurposing: Primary screen for control Hh wild type fibroblast cells (AID 1347106); also: nearly all actives have a fitted effect of over 55% in size
Summary of the method: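 Cells (500-1,000/well) in growth media were settled 5 h at 37 degrees C, then given compounds for 48 h. Viability was read as CellTiter-Glo luminescence. Primary runs used MIPE at 11 points (0.78 nM-46 µM) and NPC at 8 points (0.59 nM-46 µM); follow-ups used 11 points.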
Potency is read from the fitted curve at half-maximal effect.

| Structure (SMILES) | Potency [1] | Potency [2] | Potency [3] | Potency [4] | Potency [5] | Potency [6] | Potency [7] | Potency [8] | Potency [9] | Potency [10] | Potency [11] | Potency [12] | Potency [13] | Potency [14] | Potency [15] | Potency [16] | Potency [17] | Potency [18] |
| --- | --- | --- | --- | --- | --- | --- | --- | --- | --- | --- | --- | --- | --- | --- | --- | --- | --- | --- |
| COCCn1c2c([n+](Cc3cnccn3)c1C)C(=O)c1ccccc1C2=O | 65.8 nM (active) | 11.8 nM (active) | 13.2 nM (active) | 5.9 nM (active) | 11.8 nM (active) | 153 nM (active) | 93.5 nM (active) | 118 nM (active) | 37.2 nM (active) | 482 nM (active) | 209 nM (active) | 4.7 nM (active) | 34.3 nM (active) | 33.2 nM (active) | 15.3 nM (active) | 11.8 nM (active) | 187 nM (active) | 264 nM (active) |
| O=C(CCCCCCNC(=O)c1cnc(N(c2ccccc2)c2ccccc2)nc1)NO | 18600 nM (active) | 18700 nM (active) | 5260 nM (active) | 9350 nM (active) | 2960 nM (active) | 15300 nM (active) | 4180 nM (active) | inactive | 11800 nM (active) | 10800 nM (active) | 3720 nM (active) | 4690 nM (active) | 17200 nM (active) | 5900 nM (active) | 6850 nM (active) | 13200 nM (active) | 14800 nM (active) | inactive |
| CC(C)(C)OC(=O)Nc1ccc(-c2cc(C(=O)NCCCCCCC(=O)NO)no2)cc1 | 9300 nM (active) | 4690 nM (active) | 1480 nM (active) | 2960 nM (active) | 833 nM (active) | 5440 nM (active) | 1180 nM (active) | 4690 nM (active) | 2350 nM (active) | 6810 nM (active) | 1180 nM (active) | 1660 nM (active) | 17200 nM (active) | 2350 nM (active) | 4320 nM (active) | 5260 nM (active) | inactive |  |
| CCc1c2c(nc3ccc(O)cc13)-c1cc3c(c(=O)n1C2)COC(=O)[C@]3(O)CC | 8.3 nM (active) | 29.6 nM (active) | 6.6 nM (active) | 7.4 nM (active) | 2.1 nM (active) | 8.6 nM (active) | 1 nM (active) | inactive | 18.7 nM (active) | 152 nM (active) | 23.5 nM (active) | 1 nM (active) | 193 nM (active) | 105 nM (active) | 8.6 nM (active) | 372 nM (active) | 18.7 nM (active) |  |
| CNC(=O)c1ccc(N2C(=S)N(c3cnc(C#N)c(C(F)(F)F)c3)C(=O)C23CCC3)cc1F | inactive | 935 nM (active) | 7430 nM (active) | 1480 nM (active) | 1050 nM (active) | 19300 nM (active) | 7430 nM (active) | 14800 nM (active) | inactive | 1210 nM (active) | 3320 nM (active) | 8330 nM (active) | 19300 nM (active) | 14800 nM (active) |  | 5900 nM (active) | 2350 nM (active) | 3720 nM (active) |
| CC[C@@H]1C(=O)N(C)c2cnc(Nc3ccc(C(=O)NC4CCC(N5CCN(CC6CC6)CC5)CC4)cc3OC)nc2N1C(C)C (stereo partly drawn) | 370 nM (active) | 74.3 nM (active) | 74.3 nM (active) | 93.5 nM (active) | 148 nM (active) | 2430 nM (active) | 332 nM (active) | 11800 nM (active) | 526 nM (active) | 607 nM (active) | 469 nM (active) | 52.6 nM (active) | 6110 nM (active) | 6620 nM (active) | 122 nM (active) | 187 nM (active) | 11800 nM (active) |  |
| CN(C)Cc1c(C(=O)NCCOc2ccc(C(=O)NO)cc2)oc2ccccc12 | 5870 nM (active) | 3720 nM (active) | 1050 nM (active) | 935 nM (active) | 743 nM (active) | 1930 nM (active) | 662 nM (active) | 2960 nM (active) | 2960 nM (active) | 2410 nM (active) | 935 nM (active) | 469 nM (active) | 3850 nM (active) | 590 nM (active) | 769 nM (active) | 1870 nM (active) | 3720 nM (active) |  |
| CCCCc1nc2cc(C=CC(=O)NO)ccc2n1CCN(CC)CC | 5870 nM (active) | 3720 nM (active) | 469 nM (active) | 118 nM (active) | 29.6 nM (active) | 48.5 nM (active) | 590 nM (active) | 743 nM (active) | 29.6 nM (active) | 3410 nM (active) |  | 83.3 nM (active) | 193 nM (active) | 14.8 nM (active) | 153 nM (active) |  | 3720 nM (active) | 16600 nM (active) |
| Cc1nc(Nc2n[nH]c3c2CN(C(=O)N[C@H](CN(C)C)c2ccccc2)C3(C)C)c2sccc2n1 | 739 nM (active) | 11800 nM (active) | 1050 nM (active) | 14.8 nM (active) | 33.2 nM (active) | 611 nM (active) | 10500 nM (active) | 9350 nM (active) | 1660 nM (active) | 17100 nM (active) | 935 nM (active) | 418 nM (active) | 2430 nM (active) | 1320 nM (active) | 3.2 nM (active) | 2960 nM (active) | 9350 nM (active) | 14800 nM (active) |
| O=C1CCC[C@@H]2[C@H]3CCC[N+]4([O-])CCC[C@@H](CN12)[C@@H]34 (stereo partly drawn) | inactive | inactive | inactive | inactive | inactive | inactive | inactive | inactive | inactive | inactive | inactive | inactive | inactive | inactive | inactive | inactive | inactive | inactive |

— PubChem BioAssay (NCATS)
